In PubChem BioAssay (Tox21):
Results filed as inconclusive are left out. The source made the active and inactive calls. Unless noted, the call rests on the fitted dose curve.

Assays:
[1] = Nuclear factor erythroid 2-related factor 2/antioxidant responsive element (Nrf2/ARE) small molecule agonists: qHTS cell viability counter screen in human keratinocytes (AID 1919968; active means well fitted curve in the direction sought with a large enough effect in the repeat runs; an effect the other way counts as inactive or inconclusive; further: nearly all actives have a fitted effect of over 55% in size; further: potency means the concentration at half of the fitted maximal effect)
In short: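 Cytotoxicity was multiplexed with the Nrf2/ARE luciferase assay in the same wells. Stably transfected HaCaT keratinocytes were treated with test compounds for 23 h at 37 C. Cell viability was then measured by CellTiter-Fluor fluorescence.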

[2] = Nuclear factor erythroid 2-related factor 2/antioxidant responsive element (Nrf2/ARE) small molecule agonists: luciferase reporter gene qHTS assay in human keratinocytes (AID 1919969); further: nearly all actives have a fitted effect of over 35% in size; further: potency means the concentration at half of the fitted maximal effect
[3] = target: Gonadotropin-releasing hormone receptor (Homo sapiens) (UniProt P30968); assay: Human gonadotropin-releasing hormone receptor (GnRHR) small molecule agonists, calcium flux assay in GnRHR-HEK293 cells (AID 1920063); further: nearly all actives have a fitted effect of over 35% in size
Sequence of Gonadotropin-releasing hormone receptor (Homo sapiens) (P30968 whole entry, looked up): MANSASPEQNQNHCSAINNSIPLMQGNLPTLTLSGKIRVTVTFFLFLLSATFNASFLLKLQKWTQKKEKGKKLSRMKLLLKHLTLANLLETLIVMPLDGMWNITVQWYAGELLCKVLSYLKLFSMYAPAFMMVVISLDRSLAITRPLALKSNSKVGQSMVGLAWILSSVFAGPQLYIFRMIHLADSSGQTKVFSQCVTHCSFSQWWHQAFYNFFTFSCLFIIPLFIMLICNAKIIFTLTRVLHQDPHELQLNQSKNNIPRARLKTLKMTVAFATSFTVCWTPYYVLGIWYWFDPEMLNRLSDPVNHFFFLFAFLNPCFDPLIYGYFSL
In short: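 Agonist activity was measured as intracellular calcium flux in HEK293 cells engineered to stably express human GnRHR. After dye loading for 1 hour at 37 C, compounds in DMSO were added and fluorescence was followed for 3 minutes.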

[4] = target: KiSS-1 receptor (Homo sapiens) (UniProt Q969F8); assay: Human kisspeptin (KISS1R) small molecule agonists, calcium flux assay in KISS1R-HEK293 cells (AID 1920064; active means well fitted curve in the direction sought with a large enough effect in the repeat runs; an effect the other way counts as inactive or inconclusive)
Sequence of KiSS-1 receptor (Homo sapiens) (Q969F8 whole entry, looked up): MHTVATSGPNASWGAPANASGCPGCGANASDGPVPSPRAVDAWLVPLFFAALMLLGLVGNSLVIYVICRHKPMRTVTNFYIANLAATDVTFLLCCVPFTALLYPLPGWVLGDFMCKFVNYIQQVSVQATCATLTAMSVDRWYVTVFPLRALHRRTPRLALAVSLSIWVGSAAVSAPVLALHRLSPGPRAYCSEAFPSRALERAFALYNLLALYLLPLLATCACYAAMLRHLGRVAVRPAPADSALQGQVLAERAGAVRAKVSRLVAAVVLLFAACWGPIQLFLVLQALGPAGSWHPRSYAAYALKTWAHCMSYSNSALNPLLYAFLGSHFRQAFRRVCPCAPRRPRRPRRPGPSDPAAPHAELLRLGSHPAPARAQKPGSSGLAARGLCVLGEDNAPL
In short: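 Agonist activity is monitored as intracellular calcium rise in engineered HEK293 cells carrying human KISS1R. Cells are dye-loaded for 1 h at 37 C before compound addition, and fluorescence is recorded for 3 min.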

[5] = G protein-coupled receptor (GPCR) small molecule agonists, calcium flux assay: HEK293 wild type cell line counter screen (AID 1920065)
In short: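 Seed cells, incubate 18 h (37 C, 5% CO2); add calcium dye, 1 h at 37 C; pin-transfer compounds, ATP control or DMSO; read fluorescence 480/540 nm each second for 3 min.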

[6] = p53 small molecule agonists, cell-based qHTS assay with human liver microsomes: qHTS cell viability counter screen (AID 1963579); further: nearly all actives have a fitted effect of over 45% in size
In short: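 Metabolically activated exposure: compounds, human liver microsomes and NADPH (0.5 mg/mL final apiece) were added to p53RE-bla cells seeded 5 h earlier, left 16 h at 37 C, and then assessed for viability by CellTiter-Glo luminescence.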

[7] = p53 small molecule agonists, cell-based qHTS assay with rat liver microsomes: qHTS cell viability counter screen (AID 1963580); further: nearly all actives have a fitted effect of over 45% in size
In short: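 Counter screen for cytotoxicity under metabolic activation: rat liver microsomes and NADPH, 0.5 mg/mL final each, added with compounds to p53RE-bla HCT-116 cells; 16 h at 37 C, then ATP luminescence read.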

[8] = p53 small molecule agonists, cell-based qHTS assay (AID 1963582; active means well fitted activation curve with a large enough effect in the signal ratio in the repeat runs, not every such curve was filed as active; the % refers to the signal ratio)
In short: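 Cells carrying a p53-responsive bla reporter are treated with test compounds for 16 h at 37 C; beta-lactamase activity is then detected with LiveBLAzer B/G FRET substrate after 2 h at room temperature.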

[9] = target: 5-hydroxytryptamine receptor 2A (Homo sapiens) (UniProt P28223); assay: 5-hydroxytryptamine receptor 2A (HTR2A) small molecule antagonists, cell-based qHTS assay (AID 1963586); further: nearly all actives have a fitted effect of over 45% in size
Sequence of 5-hydroxytryptamine receptor 2A (Homo sapiens) (P28223 whole entry, looked up): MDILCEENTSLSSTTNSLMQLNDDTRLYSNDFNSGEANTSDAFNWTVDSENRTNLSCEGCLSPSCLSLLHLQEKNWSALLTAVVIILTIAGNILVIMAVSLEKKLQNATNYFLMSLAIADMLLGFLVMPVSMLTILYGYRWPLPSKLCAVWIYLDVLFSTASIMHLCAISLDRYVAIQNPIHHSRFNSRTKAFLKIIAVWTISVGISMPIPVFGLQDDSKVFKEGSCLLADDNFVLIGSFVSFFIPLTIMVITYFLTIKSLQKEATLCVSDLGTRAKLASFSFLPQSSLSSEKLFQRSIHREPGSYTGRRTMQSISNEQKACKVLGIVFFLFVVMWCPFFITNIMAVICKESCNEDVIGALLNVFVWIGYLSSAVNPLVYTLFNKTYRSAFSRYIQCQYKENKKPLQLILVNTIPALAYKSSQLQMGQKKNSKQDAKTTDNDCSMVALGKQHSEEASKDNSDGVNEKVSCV
In short: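 CHO cells stably expressing human HTR2A were plated for 18 h at 37 C, then loaded with calcium dye for 1 h. Compounds were preincubated 5 min at room temperature before DOI (4 nM solution) was added. Kinetic fluorescence was read for 3 min.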

[10] = target: 5-hydroxytryptamine receptor 2A (Homo sapiens) (UniProt P28223); assay: 5-hydroxytryptamine receptor 2A (HTR2A) small molecule agonists, cell-based qHTS assay (AID 1963587); further: nearly all actives have a fitted effect of over 30% in size
In short: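 HTR2A-CHO cells, plated 18 h at 37 C/5% CO2, dye-loaded 1 h at 37 C; compounds in DMSO added by pin tool (agonist mode). Intracellular calcium flux read as kinetic fluorescence on FDSS over 2 min at 1 s intervals.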

[11] = target: Muscarinic acetylcholine receptor M1 (Homo sapiens) (UniProt P11229); assay: Cholinergic receptor muscarinic 1 (CHRM1) small molecule antagonists, cell-based qHTS assay (AID 1963588); further: nearly all actives have a fitted effect of over 40% in size
Sequence of Muscarinic acetylcholine receptor M1 (Homo sapiens) (P11229 whole entry, looked up): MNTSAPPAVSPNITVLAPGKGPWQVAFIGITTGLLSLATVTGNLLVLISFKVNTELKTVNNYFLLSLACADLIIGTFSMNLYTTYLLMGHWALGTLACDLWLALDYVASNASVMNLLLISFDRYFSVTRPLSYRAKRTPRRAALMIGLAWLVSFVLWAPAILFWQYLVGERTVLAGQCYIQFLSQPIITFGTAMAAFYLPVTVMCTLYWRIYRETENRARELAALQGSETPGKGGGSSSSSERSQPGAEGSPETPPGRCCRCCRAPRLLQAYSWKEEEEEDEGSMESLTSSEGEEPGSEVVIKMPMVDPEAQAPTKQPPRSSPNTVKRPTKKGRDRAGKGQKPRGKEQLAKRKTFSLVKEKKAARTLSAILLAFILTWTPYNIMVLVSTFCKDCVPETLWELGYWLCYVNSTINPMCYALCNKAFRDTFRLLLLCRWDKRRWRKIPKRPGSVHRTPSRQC
In short: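 Compounds were tested at 15 concentrations in three independent runs. Dye-loaded CHRM1-CHO cells were exposed 5 min at room temperature before stimulation by acetylcholine added at 50nM. Intracellular calcium was read kinetically on FDSS for 3 min.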

[12] = target: Muscarinic acetylcholine receptor M1 (Homo sapiens) (UniProt P11229); assay: Cholinergic receptor muscarinic 1 (CHRM1) small molecule agonists, cell-based qHTS assay (AID 1963589); further: nearly all actives have a fitted effect of over 35% in size
In short: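 Cells were plated and incubated 18 h at 37 C/5% CO2, loaded with calcium dye for 1 h at 37 C, then treated with compounds in DMSO. Fluorescence was recorded kinetically at 1 sec intervals.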

[13] = cAMP Responsive Elements (CRE) small molecule agonists, cell-based qHTS assay (AID 1963590)
In short: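 Cells carrying a CRE-driven beta-lactamase reporter (HEK 293T) are seeded, incubated overnight (18 h), and treated with test compounds for 3 h at 37 C; reporter activity is then detected with a FRET substrate after 2 h at room temperature.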

[14] = cAMP Responsive Elements (CRE) small molecule antagonists, cell-based qHTS assay (AID 1963591; active means well fitted inhibition curve with a large enough effect in the signal ratio in the repeat runs, not every such curve was filed as active; the % refers to the signal ratio)
In short: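 Cells (CRE-bla HEK 293T, DMEM with 10% dialyzed FBS and 25 mM HEPES) are seeded and incubated 18 h. Compounds are added with NKH477 agonist at 0.25 uM final for 3 h, then FRET substrate for 2 h.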

[15] = target: Beta-2 adrenergic receptor (Homo sapiens) (UniProt P07550); assay: Adrenergic beta2 receptor (ADRB2) small molecule antagonists, cell-based qHTS assay (AID 1963592); further: series mostly up to about 92 µM; nearly all actives have a fitted effect of over 50% in size
Sequence of Beta-2 adrenergic receptor (Homo sapiens) (P07550 whole entry, looked up): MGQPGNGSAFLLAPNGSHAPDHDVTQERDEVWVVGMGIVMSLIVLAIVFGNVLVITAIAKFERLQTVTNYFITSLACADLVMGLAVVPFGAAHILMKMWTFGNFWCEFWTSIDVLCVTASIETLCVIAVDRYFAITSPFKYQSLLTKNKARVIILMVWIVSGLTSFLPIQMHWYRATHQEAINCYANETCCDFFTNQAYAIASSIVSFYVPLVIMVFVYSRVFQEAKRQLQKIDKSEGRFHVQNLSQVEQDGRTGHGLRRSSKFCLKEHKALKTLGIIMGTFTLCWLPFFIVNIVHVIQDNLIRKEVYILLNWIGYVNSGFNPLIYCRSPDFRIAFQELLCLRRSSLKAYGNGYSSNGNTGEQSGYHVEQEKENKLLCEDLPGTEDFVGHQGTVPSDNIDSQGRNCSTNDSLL
In short: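 Assay format: CHO-ADRB2 cells, 18-20hr seeding at 37C/5% CO2, then compound plus 1nM isoproterenol agonist mix for 0.5hr RT. Homogeneous time-resolved fluorescence cAMP detection after 1hr, expressed as 665/615 nm ratio.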

[16] = target: D(2) dopamine receptor (Homo sapiens) (UniProt P14416); assay: Dopamine D2 receptor (DRD2) small molecule agonists, cell-based qHTS assay (AID 1963594); further: nearly all actives have a fitted effect of over 35% in size
Sequence of D(2) dopamine receptor (Homo sapiens) (P14416 whole entry, looked up): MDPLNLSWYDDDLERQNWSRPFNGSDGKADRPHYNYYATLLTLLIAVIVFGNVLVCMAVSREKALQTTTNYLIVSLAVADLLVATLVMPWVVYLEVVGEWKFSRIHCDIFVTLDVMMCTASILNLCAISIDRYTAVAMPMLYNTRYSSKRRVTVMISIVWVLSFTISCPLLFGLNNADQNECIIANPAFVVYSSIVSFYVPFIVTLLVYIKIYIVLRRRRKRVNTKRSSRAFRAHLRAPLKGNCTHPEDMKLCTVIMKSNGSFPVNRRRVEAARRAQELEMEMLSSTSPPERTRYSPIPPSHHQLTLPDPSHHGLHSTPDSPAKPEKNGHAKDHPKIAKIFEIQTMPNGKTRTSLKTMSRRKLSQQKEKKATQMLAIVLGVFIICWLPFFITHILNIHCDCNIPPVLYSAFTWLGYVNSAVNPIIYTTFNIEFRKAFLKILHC
In short: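 HEK293 cells stably expressing DRD2 were cultured 24 h at 37 C, then given Ro20-1724 (0.1 mM final) and compounds for 10 min at room temperature. NKH477 (200nM) was then added for 30 min. cAMP was read by HTRF.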

[17] = target: D(2) dopamine receptor (Homo sapiens) (UniProt P14416); assay: Dopamine D2 receptor (DRD2) small molecule antagonists, cell-based qHTS assay (AID 1963595; active means well fitted inhibition curve with a large enough effect in the signal ratio in the repeat runs, with a control signal flat; the % refers to the signal ratio)
In short: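 Cells were plated and grown for 24 h at 37 °C. Ro20-1724 (0.1 mM final) went in first, then compound for 10 min. NKH477 (200 nM) with quinpirole (12 nM) followed for 30 min at RT, then HTRF detection reagents for 1 h.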

[18] = p53 small molecule agonists, cell-based qHTS assay: qHTS cell viability counter screen (AID 1963581); further: nearly all actives have a fitted effect of over 45% in size
In short: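 Viability was counter-screened in parallel with the p53 agonist reporter by measuring intracellular ATP luminescence in the same HCT-116 p53RE-bla wells after 16 h compound treatment at 37 C.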

[19] = target: Beta-2 adrenergic receptor (Homo sapiens) (UniProt P07550); assay: Adrenergic beta2 receptor (ADRB2) small molecule agonists, cell-based qHTS assay (AID 1963593);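 further: CHO cells stably overexpressing human ADRB2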
In short: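 CHO cells stably over-expressing ADRB2 were plated overnight at 37C, then dosed with compounds plus a stimulation mix containing 100uM IBMX and 25uM Ro-20-1724 for 0.5hr at room temperature. cAMP was measured by HTRF competition, 1hr.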
On the % scale 0 is the no-effect control and ±100 the full control effect.

c1ccc(C[n+]2cccc3ccccc32)cc1
inactive: Potency [1] | Potency [2] | Potency [3] | Potency [4] | Potency [5] | Potency [6] | Potency [7] | Potency [8] | Potency [9] | Potency [10] | Potency [11] | Potency [12] | Potency [13] | Potency [14] | Potency [15] | Potency [16] | Potency [17]

N#Cc1ccc(C(c2ccc(C#N)cc2)n2cncn2)cc1
inactive: Potency [1] | Potency [2] | Potency [3] | Potency [4] | Potency [5] | Potency [6] | Potency [7] | Potency [18] | Potency [14] | Potency [19] | Potency [16] | Potency [17]

C=CCc1cc(S(=O)(=O)c2ccc(O)c(CC=C)c2)ccc1O
active: Potency [1] 61.1 µM
inactive: Potency [2] | Potency [3] | Potency [4] | Potency [5] | Potency [6] | Potency [7] | Potency [9] | Potency [10] | Potency [11] | Potency [12] | Potency [13] | Potency [16] | Potency [17]

C[C@H](CCC(=O)O)[C@H]1CC[C@H]2[C@@H]3C(=O)C[C@@H]4CC(=O)CC[C@]4(C)[C@H]3CC(=O)[C@]12C
inactive: Potency [1] | Potency [2] | Potency [3] | Potency [4] | Potency [5] | Potency [6] | Potency [7] | Potency [9] | Potency [10] | Potency [11] | Potency [12] | Potency [15] | Potency [19] | Potency [16] | Potency [17]

CC1CN(c2cc3c(cc2F)c(=O)c(C(=O)O)cn3-c2ccc(F)cc2F)CCN1 (configuration not stated)
inactive: activity change, negative = cytotoxicity [1] 6.63% [at 8.39 µM] | activity, positive = activation [2] 4.55% [at 8.39 µM] | activity change [3] -0.555% [at 5.22 µM, hits give high values] | activation [4] 3.09% [at 6.97 µM] | activation [5] 0.9% [at 5.23 µM] | activity change, negative = cytotoxicity [6] 1.1% [at 5.99 µM] | activity change, negative = cytotoxicity [7] -0.821% [at 5.99 µM] | activity change, negative = cytotoxicity [18] 22.9% [at 5.99 µM] | activation [13] -2.24% [at 8.39 µM] | activity change, negative = inhibition [15] 4.5% [at 8.39 µM] | activation [16] -7.78% [at 8.39 µM] | activity change, negative = inhibition [17] -0.708% [at 8.38 µM]

OC[C@H]1O[C@@H]2O[C@H]3[C@H](O)[C@@H](O)[C@@H](O[C@H]4[C@H](O)[C@@H](O)[C@@H](O[C@H]5[C@H](O)[C@@H](O)[C@@H](O[C@H]6[C@H](O)[C@@H](O)[C@@H](O[C@H]7[C@H](O)[C@@H](O)[C@@H](O[C@H]8[C@H](O)[C@@H](O)[C@@H](O[C@H]9[C@H](O)[C@@H](O)[C@@H](O[C@H]1[C@H](O)[C@H]2O)O[C@@H]9CO)O[C@@H]8CO)O[C@@H]7CO)O[C@@H]6CO)O[C@@H]5CO)O[C@@H]4CO)O[C@@H]3CO
inactive: Potency [1] | Potency [2] | Potency [3] | Potency [4] | Potency [5] | Potency [6] | Potency [7] | Potency [9] | Potency [10] | Potency [11] | Potency [13] | Potency [14] | Potency [15] | Potency [19] | Potency [16]

CO[Si](C)(OC)OC
inactive: Potency [1] | Potency [2] | Potency [3] | Potency [4] | Potency [5] | Potency [6] | Potency [7] | Potency [9] | Potency [10] | Potency [11] | Potency [12] | Potency [13] | Potency [14] | Potency [15] | Potency [16] | Potency [17]

Nc1ccc(Oc2ccc(N)c(N)c2)cc1
active: Potency [2] 6.11 µM
inactive: Potency [1] | Potency [3] | Potency [4] | Potency [5] | Potency [6] | Potency [7] | Potency [9] | Potency [10] | Potency [11] | Potency [12] | Potency [13] | Potency [14] | Potency [15] | Potency [19] | Potency [17]
